The record followed here is ChEMBL document CHEMBL4513216, “Probing the Open Global Health Chemical Diversity Library for Multistage-Active Starting Points for Next-Generation Antimalarials” (ACS Infect Dis, 2020).

Molecules are shown by their SMILES. About 2,700 (4%) of roughly 68,000 compounds showed an effect of 50% or more. This excerpt belongs to a sample that is enriched for strong results.

This test relates to Plasmodium berghei. As to the kind of experiment: Screen against P. berghei liver stage (PbLuc), transformed with Luciferase, at 2uM. The test is classed as functional, HepG2. The following applies: tested at 2 uM.
For `CNc1oc(-c2cc(S(=O)(=O)N3CCCCCC3)c(C)o2)nc1C#N`, the INHIBITION came to 5.96%.

`COc1ccc(Cl)cc1C(=O)NCC1CCN(C(=O)c2ccoc2)CC1`: the INHIBITION is given as 17.33%.

As to `CC(=O)N1N=C(c2ccco2)OC1C(=O)NCC(C)C` (centres undefined), the INHIBITION worked out at 5.77%.

With `CN(CC(N)=O)C(=O)CCCn1ccc2cc(Cl)ccc21`, the INHIBITION is given as 28.42%.

Consider `Cc1oc(-c2ccsc2)nc1CC(=O)NCC(=O)Nc1cn[nH]c1`, for which the INHIBITION is reported as 11.01%.

As to `COCCC1COC2(CCN(C(=O)c3ccncc3)CC2)C1` (centres undefined), the INHIBITION is recorded as 2.5%.

On to `c1csc(CN2Cc3nccn3CC(Cn3cncn3)C2)c1` (centres undefined), for which the INHIBITION is reported as 54.62%.

`CCn1nc(C)c(S(=O)(=O)Nc2cccc(C(=O)O)c2C)c1C`: the INHIBITION is on record as -4.15%.

With `Cc1ccc(CNC(=O)NC2CCN(CC(F)F)CC2)cc1`, the INHIBITION is -5.19%.

On to `CN(C)CCNC(=O)c1cc(-c2cnc(N3CCCC3)nc2)cn1C`, for which the INHIBITION came to 9.79%.

On to `Cc1ccc(C(=O)NCC(O)CN2CCCC2=O)c(C)c1` (centres undefined), for which the INHIBITION was determined as -40.9%.

As for `O[C@H]1CN(CCOc2ccc(F)cc2)CC[C@@]12CCCO2`, the INHIBITION came out at 9.05%.

Take `O=C(c1cccc(-n2cnnc2)c1)N1C[C@@H](O)[C@H](N2CCOCC2)C1`: the INHIBITION is -8.04%.

With `Cc1cncc(C(=O)N2CCN(c3cnn(C)c(=O)c3)CC2)c1`, the INHIBITION is listed as 41.05%.

`CC(C)c1ccc(C(CN)N2CCc3sccc3C2)cc1` (centres undefined): the INHIBITION is listed as 11.74%.

For `CN1CCN(Cc2cccc(NCc3ncc[nH]3)c2)CC1`, the INHIBITION was 8.37%.

On to `O=C1CCc2cc(NC(=O)C3CCCN3c3nccs3)ccc2N1` (centres undefined), for which the INHIBITION is given as -73.41%.

With `CC(C)(C)c1n[nH]c(C2CN(C(=O)CCC3CC3)CCO2)n1` (centres undefined), the INHIBITION is on record as 60.31%.

Take `CN1CCC(N(C)CCC(=O)N2CCC(OCc3ccccc3)CC2)C1` (centres undefined): the INHIBITION amounted to -83.25%.

For `COc1cccc(CN(C)CCCn2cnc3c(N)ncnc32)c1`, the INHIBITION is -51.87%.

For `COc1cccc(-c2cc(NCC(=O)O)nc3[nH]ccc23)n1`, the INHIBITION is reported as 74.44%.

Take `Cc1nnc2n1CCN(C(=O)c1cnc3c(cnn3CC(C)C)c1)C2`: the INHIBITION was 56.89%.

`Cc1noc2nc(C3CCN(CC4CCCCC4)CC3)cc(C(F)F)c12`: the INHIBITION was -7.7%.

For `O=C(c1cnccn1)N1C[C@@H](OCc2cccnc2)[C@H]2OCCC[C@H]21`, the INHIBITION worked out at -39.95%.

`CCOCC1CN(c2ccncn2)Cc2cnn(CC)c21` (centres undefined): the INHIBITION came out at 32.69%.

For the compound `Cc1nc[nH]c1CN(Cc1ccccc1F)C1CC(C)(C)NC(C)(C)C1`, the INHIBITION is on record as 39.26%.

On to `COCCCN1Cc2cccc(NC(=O)c3cc(F)ccc3F)c2C1`, for which the INHIBITION was -9.01%.

With `CCn1nc2c(cc1=O)CN(Cc1cc(C)on1)CC2`, the INHIBITION came to 73.01%.

In the case of `Cc1cnn(CC(=O)NCC2CCN(c3cc(Cl)ccc3C)C2)c1` (centres undefined), the INHIBITION is listed as 80.06%.

Take `CCOCc1cnc2n1CCN(C(=O)Cc1cccs1)C2C` (centres undefined): the INHIBITION is recorded as -24.63%.

Take `CCCC(=O)N1CCOC2(COCCN(CC(=O)NC)C2)C1` (centres undefined): the INHIBITION stood at 43.03%.

In the case of `CCc1ccc(CN(C)c2ccc(-c3nc(COC)no3)cn2)nc1`, the INHIBITION is reported as 10.65%.

`Cc1noc(C)c1CCC(=O)NC(C)c1nnc2n1CCC2` (centres undefined): the INHIBITION was 20.31%.

For the compound `c1cc2occc2c(N2CCCC(c3nncn3C3CC3)C2)n1` (centres undefined), the INHIBITION was 12.62%.

As for `Cc1nccn1CCCn1cncc1-c1ccc2c(c1)CCC(C)N2C` (centres undefined), the INHIBITION was 12.29%.

In the case of `Cc1nc(CNC(=O)NCCc2ccc(N(C)C)cc2)cs1`, the INHIBITION worked out at 12.88%.

`CCn1ccnc1CN(C)c1nc(-c2ccc(Cl)cc2)nc2c1CNC2`: the INHIBITION worked out at 5.28%.

For the compound `O=C(O)c1ccn(COc2c(Cl)cccc2Cl)n1`, the INHIBITION was found to be 10.62%.

For `CC1=Nc2c(c(=O)[nH]n2C(C)C)C(c2ccc3c(c2)OCCO3)S1` (centres undefined), the INHIBITION turned out to be -19.21%.

As for `CSCCC(NC(N)=O)C(=O)NCc1ccc(-n2cccn2)cc1` (centres undefined), the INHIBITION is 50.42%.

Regarding `COc1ccc(C)c2c1N(C(=O)c1cnc3onc(C)c3c1)CCC2`, the INHIBITION is recorded as 47.2%.

With `O=C(NCC1CC1)C1CN(C(=O)c2ccco2)CC12CCOCC2` (centres undefined), the INHIBITION came out at 14.39%.

Consider `COCC(=O)NC1(c2cccc(C(F)(F)F)c2)CCC1`, for which the INHIBITION was 24.82%.

Take `CC(=O)c1c(F)cccc1NCC(O)C(C)(C)C` (centres undefined): the INHIBITION is on record as 53.44%.

As for `Cc1cc(C)n(-c2ccc(N3CCC4(CC3)OCC(C)O4)nc2)n1` (centres undefined), the INHIBITION came to -11.55%.

As for `Cc1n[nH]cc1C(=O)NCc1cccnc1N1CCc2ccccc2C1`, the INHIBITION was found to be 18.63%.

For `Cc1ccc(-n2ncc(C(=O)N(C)C3CCN(C)CC3)c2N)cc1C`, the INHIBITION is recorded as -11.1%.

Consider `Cc1nc(N2CCCC2)nc2c1CCN(C(=O)NC1CCCC1)CC2`, for which the INHIBITION turned out to be 40.28%.

Consider `CC(C)Oc1ncnc2c1CCN(c1cc(C(F)(F)F)ncn1)CC2`, for which the INHIBITION is listed as 20.86%.

On to `Cc1ccc(CN2CCc3[nH]nc(C(=O)N4CCNC(=O)C4)c3C2)s1`, for which the INHIBITION stood at 57.85%.

As for `CN(C)c1cc(C(=O)N2CCCN(Cc3cscn3)CC2)ccn1`, the INHIBITION is 51.21%.

Take `Cc1noc(C)c1CN1C(=O)[C@@H]2CC[C@H]1CN(Cc1cccc(O)c1)C2`: the INHIBITION is on record as 30.42%.

Turning to `CCc1nc(CN2CCCN(c3ncnc4ccsc34)CC2)no1`, the INHIBITION was found to be 80%.

`COc1cc2c(cc1-c1nc3c(cnn3C(C)C(C)C)[nH]1)OCO2` (centres undefined): the INHIBITION was 7.67%.
